Data from the supplement of paper PMC13380429.

Each molecule was assayed on Vero E6 infected with SARS-CoV-2 (assay: morphology score (similarity to uninfected cells); higher = more like uninfected cells). Details: 24 h.

Compared with `C/C=C1\NC(=O)[C@H]2CSSCC/C=C/[C@H](CC(=O)N[C@H](C(C)C)C(=O)N2)OC(=O)[C@H](C(C)C)NC1=O` [romidepsin] (10 µM), `C[C@@H]1COCCN1c1cc(C2([S@](C)(=N)=O)CC2)nc(-c2ccnc3[nH]ccc23)n1` (0.833333 µM) is higher in morphology score: -0.211 for the first, 0.0164 for the second.

First: N=C1N[C@H]2[C@H](CS[C@H]2CCCCC(=O)O)N1 [2-iminobiotin] (10 µM)
Second: C[N+](C)(C)NCCC(=O)O [meldonium] (10 µM)
The morphology score of the first is lower: 0.0808 for the first, 0.253 for the second.

Going from `CO[C@@]1(NC(=O)CSC[C@@H](N)C(=O)O)C(=O)N2C(C(=O)O)=C(CSc3nnnn3C)CS[C@@H]21` [cefminox] (10 µM) to `C[C@@H]1CN(Cc2ccc(F)cc2)CCN1C(=O)COc1ccc(Cl)cc1NC(N)=O` (10 µM), the morphology score falls from 0.045 to -0.0461.

First: CCOCc1nc2c(N)nc3ccccc3c2n1CC(C)(C)O [resiquimod] (10 µM)
Second: CC1=C(CC(=O)O)c2cc(F)ccc2/C1=C\c1ccc([S+](C)[O-])cc1 (stereo unspecified) [sulindac] (10 µM)
The morphology score of the first is lower: 0.0727 for the first, 0.0804 for the second.

Going from `O=C(CBr)N1CC([N+](=O)[O-])([N+](=O)[O-])C1` (10 µM) to `CC(=O)N[C@H]1[C@@H](O)[C@H](O)[C@@H](CO)O[C@@H]1O` [N-acetylmannosamine] (10 µM), the morphology score rises from 0.0284 to 0.18.

Molecule `CCS(=O)(=O)N(C)[C@@H]1c2cc(C#N)ccc2OC(C)(C)[C@H]1O.CCS(=O)(=O)N(C)[C@H]1c2cc(C#N)ccc2OC(C)(C)[C@@H]1O` (racemic) [chromanol-(+/-)] (10 µM) has a morphology score of 0.241.
